Drawing on PubChem BioAssay (NCI), this text covers growth for 9 compounds.

Among the test systems are SR leukemia; RPMI-8226 leukemia; OVCAR-5 ovarian; OVCAR-4 ovarian; SK-OV-3 ovarian; IGROV1 ovarian; OVCAR-3 ovarian; HS 578T breast; NCI/ADR-RES ovarian; T-47D breast; BT-549 breast; MDA-MB-435 melanoma; SW-620 colon; MCF7 breast; HCT-116 colon; HCC-2998 colon; KM12 colon; OVCAR-8 ovarian.
Assay in all cases: NCI-60 one-dose screen, 48 h (100 = growth as untreated, 0 = no growth, -100 = all killed)
What all share (conditions): 10 µM unless noted

About 83,000 compounds went through this panel and 20% of them were active in at least one assay; those are over-represented in the sample as a whole.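 Cells were grown in 96-well plates and exposed to the test compound at a single concentration for 48 hours; results are reported as percent growth, with values below 10 considered active.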 Unmarked numbers belong to inactive results. Active and inactive are the calls of the source.

Take `Cc1c(C)c2c(c(C)c1NC(=O)/C=C\C(=O)O)CCC(C)(CCCC(C)CCCC(C)CCCC(C)C)O2` (configuration not stated): the growth in the experiment with SR leukemia is 9.98% (active); with RPMI-8226 leukemia it was 30.6%; in the experiment on OVCAR-5 ovarian, 87.6%; in the experiment on OVCAR-4 ovarian, 39.4%; with SK-OV-3 ovarian, 54.6%; in the experiment on IGROV1 ovarian, 56.8%. The growth was 43.2% in the experiment on OVCAR-3 ovarian; 57.4% with HS 578T breast; 43.1% in the experiment with NCI/ADR-RES ovarian; 54.5% with T-47D breast; -58.5% (active) in the experiment with BT-549 breast; 50.9% in the experiment on MDA-MB-435 melanoma. The growth is 30% in the experiment with SW-620 colon; 51.2% in the experiment with MCF7 breast; 4.08% (active) in the experiment on HCT-116 colon; 79.8% in the experiment on HCC-2998 colon; 29.2% in the experiment with KM12 colon.

For the compound `COc1ccc(/C=C2\C=C(c3ccccc3)N(CCc3ccccc3)C2=O)cc1OC`, the growth was -1.98% (active) with SR leukemia; 70.6% in the experiment on RPMI-8226 leukemia; 67.2% in the experiment with OVCAR-5 ovarian; -5.49% (active) in the experiment on OVCAR-4 ovarian; -30.3% (active) in the experiment with SK-OV-3 ovarian; 49% in the experiment with IGROV1 ovarian. For the same compound, the growth in the experiment on OVCAR-3 ovarian is 28%; in the experiment with HS 578T breast, 13.1%; in the experiment on NCI/ADR-RES ovarian, 31.6%; with T-47D breast, 8% (active); with BT-549 breast it was 80.1%; in the experiment on MDA-MB-435 melanoma it was 36%. The growth is 56% in the experiment with SW-620 colon; 34.4% with MCF7 breast; 32.8% in the experiment with HCT-116 colon; 73.3% in the experiment with HCC-2998 colon; 64% with KM12 colon.

Take `O=C(CC1Sc2ccccc2NC1=O)NNc1ccc(F)cc1` (configuration not stated): the growth in the experiment with SR leukemia was 83.5%; with RPMI-8226 leukemia, 78.7%; with OVCAR-5 ovarian it was 76.3%; in the experiment with OVCAR-4 ovarian, 72%; in the experiment on SK-OV-3 ovarian, 92.5%; in the experiment with IGROV1 ovarian it was 70.3%. Moreover, the growth was 84.8% in the experiment on OVCAR-3 ovarian; 82.4% in the experiment with HS 578T breast; 44.1% in the experiment with NCI/ADR-RES ovarian; 66.4% with T-47D breast; 88.6% in the experiment with BT-549 breast; 31% in the experiment with MDA-MB-435 melanoma. For the same compound, the growth with SW-620 colon is 106%; in the experiment with MCF7 breast, 84.7%; in the experiment on HCT-116 colon it was 71.6%; in the experiment with HCC-2998 colon it was 63.7%; with KM12 colon, 77.4%.

With `CCNCCNc1cc(-c2cccc(C(F)(F)F)c2)c(C#N)c2nc3ccccc3n12`, the growth with SR leukemia is -37.5% (active); in the experiment with RPMI-8226 leukemia it was -29.3% (active); with OVCAR-5 ovarian it was -79.3% (active); with OVCAR-4 ovarian, -83% (active); in the experiment with SK-OV-3 ovarian, -97.2% (active); in the experiment with IGROV1 ovarian, -74.2% (active). The growth in the experiment on OVCAR-3 ovarian is -86.7% (active); in the experiment with NCI/ADR-RES ovarian, -55% (active); with T-47D breast it was -72.4% (active); in the experiment on BT-549 breast, -64.6% (active); in the experiment on MDA-MB-435 melanoma, -93.3% (active); with SW-620 colon, -67.3% (active). The growth is -70% (active) in the experiment with MCF7 breast, -93.9% (active) in the experiment on HCT-116 colon, -80.9% (active) with HCC-2998 colon and -75.6% (active) in the experiment with KM12 colon.

On to `Cc1c2c(cn1Cc1ccccc1)CCc1cn[nH]c1-2`, for which the growth is 51.6% in the experiment with SR leukemia; 70.8% with RPMI-8226 leukemia; 94.6% with OVCAR-8 ovarian; 81.3% in the experiment with OVCAR-4 ovarian; 114% with SK-OV-3 ovarian; 84.5% in the experiment with IGROV1 ovarian. Moreover, the growth in the experiment on OVCAR-3 ovarian was 100%; in the experiment with T-47D breast, 90.3%; in the experiment with BT-549 breast, 96.5%; in the experiment on MDA-MB-435 melanoma, 26.8%; in the experiment with SW-620 colon it was 95.8%; in the experiment on MCF7 breast it was 81.5%. The growth in the experiment on HCT-116 colon is 89.5%; in the experiment on HCC-2998 colon, 86.1%; with KM12 colon, 78.8%.

For the compound `C=C(C)[C@@H]1CC[C@@]2(C(=O)O)CC[C@]3(C)C(CCC4[C@@]5(C)CCC(OS(=O)(=O)c6ccccc6)C(C)(C)C5CC[C@]43C)C12` (some centres not stated), the growth in the experiment with SR leukemia is 56.7%; in the experiment on RPMI-8226 leukemia, 30.4%; in the experiment on OVCAR-5 ovarian, 89.7%; in the experiment with OVCAR-4 ovarian it was 54.7%; with SK-OV-3 ovarian, 74.4%; with IGROV1 ovarian, 93.7%. Also, the growth with OVCAR-3 ovarian was 50.8%; with HS 578T breast it was 67.5%; in the experiment with NCI/ADR-RES ovarian, 52.5%; in the experiment on T-47D breast, 34.9%; in the experiment with BT-549 breast it was 58.9%; in the experiment with MDA-MB-435 melanoma, 59.4%. The growth was 48.8% in the experiment on SW-620 colon; 50.6% in the experiment with MCF7 breast; 25.7% with HCT-116 colon; 33.9% with HCC-2998 colon; 31.4% in the experiment on KM12 colon.

`C=C(C=O)C1CCC2(C(=O)O)CCC3(C)C(CCC4C5(C)CCC(O)C(C)(C)C5CCC43C)C12` (configuration not stated): the growth is -2.18% (active) in the experiment with SR leukemia; -12.7% (active) in the experiment on RPMI-8226 leukemia; 16.8% in the experiment with OVCAR-8 ovarian; 34.2% in the experiment on OVCAR-4 ovarian; 51% in the experiment on SK-OV-3 ovarian; 6.56% (active) in the experiment with IGROV1 ovarian. In addition, the growth in the experiment on OVCAR-3 ovarian is -86.9% (active); in the experiment with T-47D breast, 45%; with BT-549 breast, 17.4%; in the experiment with MDA-MB-435 melanoma, 16%; with SW-620 colon, -14.5% (active); in the experiment with MCF7 breast it was 6.07% (active). Also, the growth in the experiment with HCT-116 colon is -92.3% (active); in the experiment with HCC-2998 colon it was -85.2% (active); with KM12 colon it was -87.8% (active).

Take `O=C1N(c2ccccc2)C(=S)N[C@]12[C@H](c1ccccc1)C1CCCN1[C@]21C(=O)NC2C=CC(Cl)=C[C@H]21` (some centres not stated): the growth with SR leukemia is 96%; in the experiment with RPMI-8226 leukemia, 73.7%; in the experiment with OVCAR-5 ovarian, 117%; in the experiment with OVCAR-4 ovarian, 102%; in the experiment with SK-OV-3 ovarian it was 88%; with IGROV1 ovarian, 95.1%. Moreover, the growth with OVCAR-3 ovarian is 106%; with HS 578T breast, 83.6%; in the experiment with NCI/ADR-RES ovarian, 102%; with T-47D breast it was 79.6%; in the experiment with BT-549 breast, 90.2%; with MDA-MB-435 melanoma, 112%. Moreover, the growth was 101% in the experiment on SW-620 colon; 99.1% with MCF7 breast; 78.1% in the experiment on HCT-116 colon; 103% with HCC-2998 colon; 100% in the experiment on KM12 colon.

Consider `CCC(=O)OC1=C(C)SC2=NC(c3ccc(Cl)c(Cl)c3)=CC(c3cc(OC)c(OC)c(OC)c3)N21` (configuration not stated), for which the growth with SR leukemia is 103%; in the experiment with RPMI-8226 leukemia it was 95.8%; in the experiment with OVCAR-5 ovarian, 102%; in the experiment on OVCAR-4 ovarian it was 98.1%; in the experiment on SK-OV-3 ovarian, 105%; with IGROV1 ovarian, 106%. Also, the growth in the experiment with OVCAR-3 ovarian was 108%; with HS 578T breast it was 101%; with T-47D breast, 97.5%; in the experiment on BT-549 breast, 103%; in the experiment with MDA-MB-435 melanoma it was 103%; with SW-620 colon, 109%. Moreover, the growth in the experiment with MCF7 breast is 94.1%; in the experiment with HCT-116 colon, 95%; in the experiment on HCC-2998 colon, 110%; in the experiment with KM12 colon it was 107%.
